# The source made the active and inactive calls.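 The calls were made as follows, unless noted: active = fluorescence slope higher than the sample average by over 3 SD (cut at about -0.22 in these data, passing the limit was not always enough); inactive = the rest.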
# Key:
# [1] = inhibitors of TNFa-induced NFkB p65 translocation, primary screen, imaging, HUVEC, MLSMR starter and 10KST1 sets (AID 438;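 active = inhibition above 20% together with a positive visual image hit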;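 also: compound added about 3h40 before a 20 min TNFalpha stimulation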;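 as to inhibition: signal is the nuclear over cytoplasmic p65 intensity ratio per well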); conditions: HUVEC TNFa-induced p65 nuclear translocation; cell count: measured here: nuclei count (cytotoxicity indicator), at 2.08 µM; inhibition: at 2 µM, stronger effect = higher value, 0% TNFa-plus-vehicle, 100% no-TNFa wells
# [2] = reduction of polyQ htt aggregates in cells – imaging, exon1htt(103Q)mCFP cells, high-content imaging, primary screen (AID 483;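 active = visual image review flags a hit and inhibition of aggregation exceeds 20%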;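 also: compound exposure lasted 3 days before fixation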;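 as to nuclei count: percent of the per-plate median nuclei count of sample wells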); conditions: exon1htt(103Q)mCFP cell line, aggregate imaging, at 2 µM; inhibition of aggregation: stronger effect = higher value; nuclei count: measured here: cell count, toxicity
# [3] = endothelial E-selectin expression blockers – imaging, HUVEC, immunofluorescence, MLSMR starter and 10KST1 sets, primary screen (AID 487;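 active = visually confirmed hit in the image check and inhibition above 20%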;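 as to inhibition: signal is fraction of cell area covered by stained E-selectin grains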;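 as to nuclei count: 100% = median nuclei count of all wells on the same plate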); conditions: HUVEC TNFalpha-induced E-selectin immunofluorescence imaging, at 2 µM; inhibition: stronger effect = higher value; nuclei count: measured here: cell number, toxicity
# [4] = molecular target: Voltage-gated potassium channel subunit beta-2 (Rattus norvegicus) (UniProt P62483); test: inhibitors of rat Kvbeta2 reductase activity – biochemical, NADPH fluorescence, primary screen (AID 622); conditions: recombinant KvBeta, 4-cyanobenzaldehyde reduction, at 10 µM, stronger effect = higher value;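 also: slope of raw intensity against log time taken from 70 to 1610 s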
# [5] = molecular target: Voltage-gated potassium channel subunit beta-2 (Rattus norvegicus) (UniProt P62483); test: enhancers of rat Kvbeta2 NADPH turnover – biochemical, NADPH fluorescence, primary screen (AID 623;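 active = NADPH fluorescence slope more negative than the mean of all samples by about 3 SD, 99.7% confidence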;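 also: fluorescence intensity change per second fitted from 20 to 320 s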); conditions: Recombinant KvBeta, NADPH fluorescence decrease slope, 10 min; at 10 µM; stronger effect = lower value
# [6] = molecular target: Alpha-2C adrenergic receptor (Homo sapiens) (UniProt P18825); test: compounds altering alpha2C-coupled GIRK flux – cell-based, HEK293 alpha2C/GIRK1/2, thallium flux, primary screen (AID 624;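 active = fluorescence slope after compound addition differing from the mean of all screened samples at 99.7% confidence, in either direction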;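 also: slope of fluorescence ratio to pre-addition baseline per second over 15 to 24 s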); conditions: thallium flux BTC fluorescence, at 10 µM, actives lie on both sides
# [7] = blockers of RIG-like receptor reporter activation – cell-based, Sendai virus stimulus, luciferase, 10K MLSCN set, TLR/RLR signaling modifier project, primary screen (AID 602276;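 active = inhibition at or above 50% at 10 µM; inactive = inhibition below 50%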;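 also: firefly luciferase from ISG56 promoter only with Renilla not read in this screen; 0% = Sendai virus plus DMSO and 100% = medium plus DMSO without virus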); conditions: HEK293 RL24 IRF3 luciferase reporter, at 10 µM, stronger effect = higher value
# [8] = TLR3 IRF3 reporter activation blockers – cell-based, poly I:C stimulus, luciferase, 10K MLSCN set, primary screen (AID 602277;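 active = inhibition of the reporter signal at or above 50%; inactive = inhibition below 50%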); conditions: HEK293-TLR3 RL24 IRF3 luciferase reporter, at 10 µM, stronger effect = higher value
# [9] = Primary imaging screen for DUSP6 inhibitors that restore phospho-Erk in transfected HeLa cells, chemical complementation (AID 609;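 active = compounds giving at least 50% inhibition in the cell-based MKP-3 phosphatase rescue imaging test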;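 as to inhibition: phospho-Erk level distribution per well compared with pooled transfected vehicle control wells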); conditions: HeLa MKP-3 transfected, phospho-Erk imaging KS statistic, at 10 µM, cells stimulated with TPA for 15 min
# [10] = molecular target: Dual specificity protein phosphatase 6 (Homo sapiens) (UniProt Q16828); test: as above; conditions: HeLa MKP-3 transfected, phospho-Erk imaging KS statistic; at 10 µM; stronger effect = higher value; cells stimulated with TPA for 15 min
# [11] = molecular target: Muscarinic acetylcholine receptor M4 (Homo sapiens) (UniProt P08173); test: M4-linked GIRK flux change, two-sided – cell-based, HEK293 M4/GIRK, thallium flux, BTC-AM, M4 allosteric agonist project, primary screen (AID 625;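 active = fluorescence slope after compound addition differing from the mean of all tested samples at 99.7% confidence, mostly higher but some lower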;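 also: thallium influx through GIRK channels coupled to M4 in HEK293 cells with BTC-AM dye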); conditions: at 10 µM, actives lie on both sides
# [12] = inhibitors of larval lipid processing in zebrafish, primary screen, whole organism, PED6 fluorescence, gall bladder and intestine (AID 686;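 active = a full or partial loss of lipid-probe fluorescence in the fish gall bladder, intestine or both, judged by eye; inactive = no fluorescence loss, or compound toxic to the fish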;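 also: larvae 5 to 7 days old with five fish per well; signal comes from phospholipase A2 cleavage of quenched PED6 carried via bile; overnight exposure to compound and PED6 before scoring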); conditions: Zebrafish larvae PED6 lipid processing, fluorescence scoring; screened at 20 µM (by protocol)
# [13] = loss of swimming-algae plug formation – whole organism, Chlamydomonas reinhardtii, WT vs cilia-less mutant, absorbance, 96-well, primary screen (AID 463189;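 active = inhibition at or above 50% relative to wild type and mutant plate controls; inactive = inhibition below 50%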;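 also: 0% = wild type cc124 cells in DMSO and 100% = ciliumless bld1 mutant cells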); conditions: Chlamydomonas reinhardtii gravitaxis, OD600 absorbance, 2 days; at 10 µM; stronger effect = higher value
# [14] = measured here: cell density z-score
# [15] = measured here: nuclear c-Myc green intensity z-score
# [16] = measured here: nuclear pErk red intensity z-score, stronger effect = higher value
# Chain of Muscarinic acetylcholine receptor M4 (Homo sapiens) (P08173 whole entry, looked up): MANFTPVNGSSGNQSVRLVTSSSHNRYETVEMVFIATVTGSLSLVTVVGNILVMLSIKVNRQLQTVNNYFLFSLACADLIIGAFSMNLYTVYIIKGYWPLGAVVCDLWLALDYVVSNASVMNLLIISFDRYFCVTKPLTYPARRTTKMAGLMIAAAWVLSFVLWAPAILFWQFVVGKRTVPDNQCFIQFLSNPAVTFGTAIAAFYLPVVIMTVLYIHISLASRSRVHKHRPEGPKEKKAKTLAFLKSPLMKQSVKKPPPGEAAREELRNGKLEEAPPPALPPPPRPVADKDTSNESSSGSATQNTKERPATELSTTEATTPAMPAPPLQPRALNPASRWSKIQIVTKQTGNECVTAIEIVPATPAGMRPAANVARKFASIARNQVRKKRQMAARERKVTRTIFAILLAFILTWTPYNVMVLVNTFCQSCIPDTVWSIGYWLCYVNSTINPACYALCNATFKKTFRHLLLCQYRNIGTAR
# Chain of Dual specificity protein phosphatase 6 (Homo sapiens) (Q16828 whole entry, looked up): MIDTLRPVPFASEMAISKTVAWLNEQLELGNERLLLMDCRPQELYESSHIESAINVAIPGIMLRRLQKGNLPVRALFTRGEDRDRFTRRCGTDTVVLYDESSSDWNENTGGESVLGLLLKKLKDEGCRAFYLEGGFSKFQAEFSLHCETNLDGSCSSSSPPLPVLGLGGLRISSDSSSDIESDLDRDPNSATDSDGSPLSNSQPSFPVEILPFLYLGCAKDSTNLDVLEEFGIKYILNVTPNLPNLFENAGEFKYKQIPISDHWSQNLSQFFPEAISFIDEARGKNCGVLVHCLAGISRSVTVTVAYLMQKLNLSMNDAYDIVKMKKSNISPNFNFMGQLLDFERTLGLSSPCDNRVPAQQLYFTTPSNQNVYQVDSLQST
# Chain of Voltage-gated potassium channel subunit beta-2 (Rattus norvegicus) (P62483 whole entry, looked up): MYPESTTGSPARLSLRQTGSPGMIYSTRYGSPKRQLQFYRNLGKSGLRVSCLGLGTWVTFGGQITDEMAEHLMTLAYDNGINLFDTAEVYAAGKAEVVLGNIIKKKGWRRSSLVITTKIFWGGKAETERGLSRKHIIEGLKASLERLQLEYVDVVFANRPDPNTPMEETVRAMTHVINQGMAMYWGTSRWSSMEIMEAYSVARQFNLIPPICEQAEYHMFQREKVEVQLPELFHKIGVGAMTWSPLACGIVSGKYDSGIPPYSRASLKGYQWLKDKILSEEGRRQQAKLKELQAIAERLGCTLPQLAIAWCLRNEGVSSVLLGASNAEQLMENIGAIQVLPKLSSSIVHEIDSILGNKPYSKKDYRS
# Chain of Alpha-2C adrenergic receptor (Homo sapiens) (P18825 whole entry, looked up): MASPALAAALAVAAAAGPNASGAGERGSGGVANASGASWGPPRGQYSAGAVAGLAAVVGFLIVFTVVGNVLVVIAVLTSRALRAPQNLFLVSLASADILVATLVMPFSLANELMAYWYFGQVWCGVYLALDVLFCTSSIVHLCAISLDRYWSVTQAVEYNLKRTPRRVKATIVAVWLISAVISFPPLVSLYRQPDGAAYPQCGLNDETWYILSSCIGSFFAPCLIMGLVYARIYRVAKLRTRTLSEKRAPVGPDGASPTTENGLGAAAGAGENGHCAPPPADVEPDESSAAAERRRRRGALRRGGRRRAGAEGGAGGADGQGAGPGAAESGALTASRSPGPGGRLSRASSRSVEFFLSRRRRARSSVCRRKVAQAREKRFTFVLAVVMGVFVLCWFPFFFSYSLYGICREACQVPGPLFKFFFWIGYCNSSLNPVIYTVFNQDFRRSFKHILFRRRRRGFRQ
SMILES,cell count [1],inhibition [1],inhibition of aggregation [2],nuclei count [2] [%],inhibition [3],nuclei count [3] [%],fluorescence slope [4],NADPH fluorescence slope [5],slope [6],inhibition [7],inhibition [8],"z-score [9, 14]","z-score [9, 15]","z-score [9, 16]",inhibition [10],fluorescence slope [11],outcome [12],inhibition [13]
O=C(Nc1ccccc1)N1CCC(c2ccccc2)C1 (configuration not stated),331,23.5% (inactive),3% (inactive),101,13.1% (inactive),103,-0.481 (inactive),-9.5e-06 (inactive),0.00694 (inactive),-49.3% (inactive),-82.3% (inactive),,,,,,,
COC(=O)c1c(-n2cnnn2)sc(C)c1C,504,-4.7% (inactive),,,,172,-0.421 (inactive),-4.5e-05 (inactive),,,,-0.751,1.91,1.76,-2.29% (inactive),0.00518 (inactive),inactive,-6.11% (inactive)
CCOC(=O)N1CCN(Cc2nc3c(c(=O)n(C)c(=O)n3C)n2Cc2ccccc2)CC1,598,2.9% (inactive),-8.1% (inactive),120,0.1% (inactive),115,-0.538 (inactive),-3.9e-05 (inactive),0.00607 (inactive),9% (inactive),14.8% (inactive),,,,,,,
c1ccc(CSc2nnc(-c3cccs3)n2Cc2ccco2)cc1,601,-13.3% (inactive),-3.7% (inactive),102,51.5% (inactive),102,-0.488 (inactive),3.8e-06 (inactive),0.00593 (inactive),-8.26% (inactive),-9.64% (inactive),,,,,,,
COC(=O)c1ccc2c(c1)nc(C)n2CCO,360,-4% (inactive),-26% (inactive),139,-23.6% (inactive),94.3,-0.315 (inactive),-2.9e-05 (inactive),0.00466 (inactive),5.24% (inactive),12.5% (inactive),,,,,,,
COc1ccc(CCn2c(C)cc(C(=O)CSc3nnnn3C)c2C)cc1,441,-1.5% (inactive),-14.4% (inactive),131,-45.2% (inactive),110,-0.412 (inactive),4.6e-05 (inactive),0.00361 (inactive),0.703% (inactive),-19.8% (inactive),,,,,,,
CCn1c(C(C#N)/C(=N\S(=O)(=O)c2cccs2)c2ccccc2)nc2ccccc21 (configuration not stated),694,25.4% (active),-17.3% (inactive),94.2,-188% (inactive),119,-0.493 (inactive),-3.2e-06 (inactive),0.00669 (inactive),10.5% (inactive),40.9% (inactive),,,,,,,
O=C(CSc1nnc(CNC(=O)c2c(F)cccc2Cl)o1)c1ccccc1,672,-19.6% (inactive),40.1% (active),100,-111% (inactive),123,-0.406 (inactive),-5.2e-05 (inactive),0.00534 (inactive),3.28% (inactive),18.3% (inactive),,,,,,,
Cc1cccn2c(=O)c(/C=C(\C#N)S(=O)(=O)c3ccccc3)c(N3CCN(C)CC3)nc12,468,-9.2% (inactive),,,,183,-0.457 (inactive),-6e-05 (inactive),,,,-0.688,-1.21,-0.646,7.7% (inactive),0.00316 (inactive),inactive,1.87% (inactive)
O=c1[nH]c(N2CCc3ccccc32)nc2c1CCCC2,309,1.1% (inactive),11% (inactive),68.4,14.7% (inactive),82.4,-0.507 (inactive),-4.2e-05 (inactive),0.0041 (inactive),6.82% (inactive),-14.4% (inactive),,,,,,,
CCOC(=O)N1CCN(c2c(N3CCN(c4ccccc4OC)CC3)c(=O)c2=O)CC1,651,-2.3% (inactive),18.3% (inactive),109,-66.1% (inactive),129,-0.532 (inactive),-2.1e-05 (inactive),0.0077 (inactive),3.99% (inactive),15% (inactive),,,,,,,
COCc1nnc(NC(=O)c2ccc(S(=O)(=O)N(C)c3ccccc3)cc2)o1,716,2.4% (inactive),-2% (inactive),116,-21% (inactive),107,-0.575 (inactive),1.3e-05 (inactive),0.00656 (inactive),13.8% (inactive),7.35% (inactive),,,,,,,
CC(=O)O[C@H]1CSC[C@H]1NC(=O)c1ccccc1,467,10.9% (inactive),9.1% (inactive),96.2,21.9% (inactive),111,-0.509 (inactive),-1.7e-05 (inactive),0.00411 (inactive),16.6% (inactive),16.9% (inactive),,,,,,,
CN(C1CCCCC1)S(=O)(=O)c1ccc(S(=O)(=O)N2CCN(CCC#N)CC2)cc1,698,0% (inactive),28.2% (inactive),124,-53.2% (inactive),107,-0.527 (inactive),-3.3e-06 (inactive),0.00618 (inactive),3.23% (inactive),15.8% (inactive),,,,,,,
O=C(NCC1CCCO1)c1ccc(C(=O)NCC2CCCO2)cc1 (configuration not stated),331,1.9% (inactive),-3.7% (inactive),101,52.3% (inactive),94.3,-0.332 (inactive),-3.2e-05 (inactive),0.00518 (inactive),1.79% (inactive),4.03% (inactive),,,,,,,
CCc1ccc(N2CC(C(=O)OCC(=O)NC3CCS(=O)(=O)C3)CC2=O)cc1 (configuration not stated),260,21% (inactive),12% (inactive),85.2,6.8% (inactive),91.9,-0.468 (inactive),7e-05 (inactive),0.00704 (inactive),0.238% (inactive),7.99% (inactive),,,,,,,
Cc1ccc(-c2nc3cc(NC(=O)C(C)C)ccc3o2)cc1C,709,-5% (inactive),-7.4% (inactive),99.3,-160% (inactive),122,-0.453 (inactive),2.2e-05 (inactive),0.00605 (inactive),19.2% (inactive),12.7% (inactive),,,,,,,
COc1ccc2[nH]c(=O)c(CN(C(=O)c3ccncc3)C(C)C)cc2c1,438,-6.2% (inactive),4.6% (inactive),120,-13% (inactive),147,-0.448 (inactive),-5.5e-05 (inactive),0.00387 (inactive),8.68% (inactive),37.7% (inactive),,,,,,,
CCOC(=O)C(NC(=O)Nc1ccccc1)(OCC)C(F)(F)F (configuration not stated),517,-2.4% (inactive),-2.5% (inactive),97.9,25% (inactive),89.1,-0.639 (inactive),1.8e-05 (inactive),0.0106 (inactive),16.5% (inactive),30.2% (inactive),,,,,,,
CCC(C)(C(=O)NC1CCCC1)N(C(=O)c1cnccn1)c1c(C)n(C)n(-c2ccccc2)c1=O (configuration not stated),568,3.8% (inactive),7% (inactive),91.3,15.6% (inactive),89.6,-0.471 (inactive),-0.000132 (inactive),0.00518 (inactive),-1.44% (inactive),9.08% (inactive),,,,,,,
CC(C)OC(=O)c1cc(=O)[nH]c2ccccc12,267,14% (inactive),5.3% (inactive),94,-4.6% (inactive),92.6,-0.556 (inactive),3e-05 (inactive),0.00572 (inactive),12.2% (inactive),9.33% (inactive),,,,,,,
CCOc1ccc(OCc2cccc(C(=O)N3CCCC3)c2)cc1,488,0% (inactive),-4.9% (inactive),103,3.3% (inactive),106,-0.423 (inactive),-3.1e-05 (inactive),0.00502 (inactive),-43% (inactive),-105% (inactive),,,,,,,
Cc1ccc(-n2c(=O)c(C#N)cc3c(=O)n4ccccc4nc32)cc1,338,3.6% (inactive),-21.9% (inactive),99.9,-31% (inactive),102,-0.232 (inactive),9.6e-06 (inactive),0.00607 (inactive),5.28% (inactive),26.9% (inactive),,,,,,,
CCOc1cccc(OCCCCn2ccnc2)c1,339,-3.1% (inactive),-7.7% (inactive),99,-124% (inactive),114,-0.36 (inactive),5e-05 (inactive),0.00579 (inactive),9.17% (inactive),21.4% (inactive),,,,,,,
COc1ccc(-c2nc3n(n2)C(=O)CC(c2ccco2)S3)cc1 (configuration not stated),666,-10.3% (inactive),,,,135,-0.466 (inactive),-5.1e-05 (inactive),,,,-1.15,-1.31,-2.71,-11.5% (inactive),0.00655 (inactive),inactive,-9.22% (inactive)
Cc1ccc(NC(=O)c2cc(N3CCOCC3)nc3ccccc23)cc1,674,-10.2% (inactive),,,,174,-0.393 (inactive),-2.7e-05 (inactive),,,,0.315,1.28,0.543,-16.8% (inactive),0.00495 (inactive),inactive,19% (inactive)
CCSc1nnc(-c2cccs2)o1,413,-4.5% (inactive),-4.3% (inactive),110,21.6% (inactive),111,-0.369 (inactive),-4.4e-05 (inactive),0.00573 (inactive),-21.5% (inactive),-57.7% (inactive),,,,,,,
Cn1c(NC(=O)c2cccc(Cn3cc(Cl)cn3)c2)nc2ccccc21,778,-2.9% (inactive),-32.7% (inactive),104,-61.1% (inactive),113,-0.548 (inactive),-1.6e-05 (inactive),0.00464 (inactive),-25.1% (inactive),-112% (inactive),,,,,,,

# Source: PubChem BioAssay
